Results from ChEMBL document CHEMBL3988442, “University of Dundee, Small-Polar-MMV Screening Library” (2021).
The whole screen tested about 38,000 compounds, of which about 1,200 (3.2%) showed an effect of 50% or more. The median lay at about -58%. For the sample, strong results were picked, then their nearest neighbours and some compounds at random.

System: Plasmodium falciparum
Assay: Calibr Malaria Delayed Death Assay SOP
Assay type: functional, organism-based
Design: scale not given: in the data most compounds retested in dose-response had high values
Details: concentration 4.99e-06 (unit not given; other assays of the set use mol/L)

SMILES | Percent Effect [%]
Cc1ccc(CN2CCC3(CC2)C(=O)NCCN3CC2CC2)o1 | -112.7
CCC(CO)N(Cc1ccc(C(=O)O)cc1)Cc1ccsc1 (centres undefined) | -80.76
Cc1nc2c(c(NCC(O)c3ccccc3Cl)n1)CCNCC2 (centres undefined) | 26.14
Cn1cnnc1C1CCCN1C(=O)Nc1cccc(OC(F)F)c1 (centres undefined) | -73.45
Cc1nc(C(=O)Nc2cccnc2)c(C(C)C)s1 | -80.98
CCCn1ccnc1CN1CCc2[nH]cnc2C1Cc1ccccc1 (centres undefined) | 64.79
Cc1nc(CCCC(=O)Nc2cccc(N3CCNC3=O)c2)cs1 | -207.5
CCn1nnc2c1C(COCCN(C)C)CN(Cc1ccco1)C2.O=C(O)C(F)(F)F.O=C(O)C(F)(F)F (centres undefined) | -73.97
CCN1CC2(CCN(C(=O)N(C)C)CC2)COc2ccccc2S1(=O)=O | -20.19
O=C(CCn1ccc2cc(Br)ccc21)NC[C@@H]1CCCN2CCCC[C@H]12 | 65.78
Cc1noc(C)c1CCCNc1cnccn1 | -49.46
CC(C)C(C)N(C(=O)Cn1nc2n(c1=O)CCCCC2)C1CC1 (centres undefined) | -123.2
NCCc1nc(N(Cc2nccs2)C2CC2)c2ccccc2n1 | -61.5
Cn1cc(CNCC(c2ccc(Cl)cc2)n2cccn2)cn1 (centres undefined) | 16.07
Cc1nn(CCNS(=O)(=O)NCc2ccccc2)c(C)c1Cl | -125.5
CNC(=O)N1CCC(NC(=O)c2cnn(C)c2)CC1 | -113.2
COC1COC2(CCN(C(=O)c3ccc4ccccc4c3)CC2)C1 (centres undefined) | -205.6
CC(C)NC(=O)N1CCCC2(CC(C(=O)Nc3ccccc3)=NO2)C1 (centres undefined) | -67.17
CNC(=O)C1CCN(Cc2nc(-c3ccc(SC)cc3)oc2C)C1 (centres undefined) | -104
COCC(=O)N1CCC2(CCCN(Cc3cc(OC)ccc3F)C2)C1 (centres undefined) | -77.74
FC(F)(F)c1cccc(C2(CNCc3ccncc3)CCOCC2)c1 | 48.98
O=C1NC(c2ccccc2)=N[C@@]12CC[C@@H]1CN(Cc3ccncc3)C[C@@H]12 | 12.66
Cc1cncc(C2CCCN(C(=O)c3cn(C)nc3C)C2)n1 (centres undefined) | -35.12
Cc1cnc(N2CCC3(CCCN(c4ncc(F)cn4)C3)C2)nc1 (centres undefined) | -149.1

SMILES | Percent Effect [%]
CC(C)OCCCNC(=O)CN1C=Nc2ccccc2S1(=O)=O | -92.03
CCn1ccnc1CN(C)c1cc(C2CCCNC2)nc(C)n1 (centres undefined) | -40.5
CCOc1ccc(CN(CCC#N)CCN2CCOCC2)cc1OC | -106.9
c1cnc2ccc(C[C@@H]3CC[C@H](CN4CCCOCC4)O3)cc2c1 | 56.67
Cc1nn(C)c(C)c1-c1ccnc(N(C)Cc2noc(C(C)C)n2)n1 | -30.97
CCc1ccsc1C(=O)NC(C#N)CC(C)C (centres undefined) | -81.49
Cc1cccc(CN2CC[C@@H]3[C@@H]2CCN3C(=O)c2cc(C)oc2C)n1.O=C(O)C(F)(F)F | -98.87
COC1CCN(C(=O)Nc2ccccc2)CC(=O)N(C)c2ccccc21 (centres undefined) | -65.05
Cc1ccc(C(C)NCc2cn(CCC(N)=O)c3ccccc23)cc1C (centres undefined) | 82.29
NC(=O)C1CCN(CCCNC(=O)Nc2nccs2)CC1 | -52.35
O=C(O)C(F)(F)F.O=C(O)C(F)(F)F.c1cncc(-c2ccc3c(c2)CCC32CCN(Cc3nccs3)CC2)c1 | 47.52
O=C(NCCN1CCOCC1)c1ccc(-n2ccc3ccccc32)s1 | 6.644
COCCNC(=O)[C@@H]1CCO[C@@H]2CCN(Cc3cnn(C)c3)C[C@@H]21 | -0.06334
CNC(=O)C(C)S(=O)(=O)Cc1csc(-c2cccs2)n1 (centres undefined) | -44.96
CC(C)CC(NCc1cscn1)c1ccccn1 (centres undefined) | 28.89
Cc1cc(C)c2cc(CNC3CCCCC3)c3nn(C)c(=O)n3c2c1 | 78.75
Cc1ccc(C(=O)N2CCC3(CCN3Cc3ccc(F)cc3)C2)cn1.O=C(O)C(F)(F)F (centres undefined) | -82.72
Cc1ccc(C(=O)N2CCC3(CCCC3)CC2)c(=O)[nH]1 | -40.97
O=C(Cn1c(=O)oc2ccccc21)NCC1(O)CCc2ccccc21 (centres undefined) | -139.2
O=C(CNC(=O)C1CC1)Nc1c(F)cccc1Oc1ccccc1 | -53.44
CC(C)CCNC(=O)NC(C)c1nncn1C (centres undefined) | -95.25
CCN1C[C@H]2[C@@H](C1)N(c1ncc(F)cn1)CC[C@H]2OC.O=C(O)C(F)(F)F.O=C(O)C(F)(F)F | 33.74
CC(NC(=O)NCCCN1CCCC1=O)c1ccc(Cl)s1 (centres undefined) | -33.34
CCC[C@H]1CN(c2nc(CO)cs2)C[C@@H]1NC(=O)C1CCC1 | 1.552

SMILES | Percent Effect [%]
O=C(C1CNCCO1)N1CCC(c2cc(N3CCCC3)ncn2)CC1 (centres undefined) | -72.24
Cc1nn(C)c(C)c1-c1ccnc(N(C)Cc2nc(C(C)C)no2)n1 | 65.96
Cc1noc(Cl)c1CCC(=O)N1CCN(c2cnccn2)CC1 | -135.5
Clc1cc(CN2CCCN3CCCC3C2)c2ncccc2c1 (centres undefined) | 88.94
CC1(C)CN(C(CNS(N)(=O)=O)c2ccc(Cl)cc2)CCO1 (centres undefined) | -0.7806
CC(C)(C)c1ncc(CNCC2CCCn3ccnc32)s1 (centres undefined) | 11.38
O=C(c1cc(Br)ccc1Cl)N1CCN(Cc2ccco2)CC1 | -2.5
Cc1ccc(N2CCC(C(=O)NC3CCc4nccn4C3)CC2)nc1 (centres undefined) | -14.8
CN(C)CC1COCCN1C(=O)C1(c2cccs2)CCCC1.O=CO (centres undefined) | 30.77
O=C(O)C(F)(F)F.O=C(c1cnccn1)N1C[C@@H](OCc2ccncc2)[C@@H]2OCCC[C@@H]21 | -88.13
O=C(c1ccc(F)c(F)c1)N1CCCC1CN1CCCC1 (centres undefined) | -45.59
CN1CCCN(C(=O)c2ccnn2-c2ccc3ccccn23)CC1.O=C(O)C(F)(F)F | 69.35
COc1ncccc1C1CC(=O)Nc2cc(NS(C)(=O)=O)ccc21 (centres undefined) | -136.9
CCn1nc(C)c(CN(CCOC)Cc2ccccn2)c1C | -17.72
CCc1nc(C(=O)N2CCN(C)c3ccccc32)c[nH]1 | -108.8
CCOC(=O)N1CCN(C(=O)CCn2ccc3c(OC)cccc32)CC1 | -55.78
Cc1cc(C(=O)N2CCCC2c2nnc3n2CCCCC3)on1 (centres undefined) | -57.59
CN(C)C(=O)N1CCN(CCn2nc3ccccn3c2=O)CC1 | -59.88
CCc1ccc(C2c3nc[nH]c3CCN2Cc2nccn2CC)nc1 (centres undefined) | 89.79
CCc1[nH]c2c(CNc3cncc(C(=O)N(C)C)n3)cc(C)cc2c1C | -71.53
Clc1cccc(C(NCc2ncc[nH]2)c2ccccn2)c1 (centres undefined) | 86.37
Cc1cc(CN2CCO[C@H]3[C@H](OCc4csc(C)n4)CC[C@@H]32)no1.O=C(O)C(F)(F)F.O=C(O)C(F)(F)F | -78.11
Cl.Nc1cccnc1N1CCCCCC1 | -85.39
CCOCC(=O)N1CCC(C2CCN(Cc3ccc(Cl)cc3)C2)CC1 (centres undefined) | -3.864

SMILES | Percent Effect [%]
CCOCCN1CCN([C@@H]2c3ccccc3C3(CCNCC3)[C@H]2O)CC1 | -70.37
CN(CC1(O)CCCN(Cc2cccc(F)c2F)C1=O)C1CCCCC1 (centres undefined) | 63.45
Cc1ccc(C(CNCc2cccn2C)N2CCOCC2)s1 (centres undefined) | -42.34
OCCN1CCN(Cc2cc(Cl)cc3cccnc23)CC1 | -35.44
O=C(CO)N1CCC2(CC1)CC(=O)N(Cc1cc(F)cc(F)c1)C2 | -76.75
Cc1nc2c(c(NCc3cc4ccccc4s3)n1)CCNCC2 | 89.06
c1ccc2c(c1)CCN(c1nc(-c3ccncc3)nc3c1CCNC3)C2 | 59.82
COc1ccc(-n2nnnc2C(C)(C)Nc2ccc(C)cc2C)cc1 | -134.7
CCc1ccccc1CN1CCN(Cc2ncc[nH]2)[C@H]2CS(=O)(=O)C[C@H]21 | -62.66
COc1cnc(N2CCN(C)CC2)nc1-c1ccnn1C | -14.56
OCCN(CCO)Cc1ccc(Br)c2cccnc12 | -31.32
Clc1snnc1CN1CCCC1Cn1cncn1 (centres undefined) | -22.89
CCOCCCNCc1cc2c(C)cc(C)cc2n2c(=O)n(C)nc12 | -70.5
c1cncc(-c2ccc3c(c2)CCC32CCNCC2)c1 | 86.19
Cc1cc(OC(F)F)c(C(=O)N2CCC(N(C)C)CC2)s1 | -15.44
Cn1cc(C2(C)CN(Cc3ccc(Cl)c(F)c3)CCO2)cn1 (centres undefined) | -40.79
CC(=O)CSc1nnc2n1N=CN(c1cccc(Cl)c1)C2 | -35.13
NS(=O)(=O)c1cnn(CCC(=O)N(Cc2ccccc2)C2CC2)c1 | -42.03
Cc1ccccc1-n1cc(CNc2ncnc3c2CCNCC3)cn1 | 25.52
O=C1CNc2ncnc(Nc3cnn(Cc4cccc(F)c4)c3)c2N1 | -137.4
COc1ccc(CN2CCC3(CC2)CC(c2cccnc2)CO3)cc1.O=C(O)C(F)(F)F.O=C(O)C(F)(F)F (centres undefined) | -68.03
Fc1ccc(C2(NCc3ccccc3)CCOCC2)cc1 | 62.64
